Hits are enriched below; roughly 2.6% of the tested compounds scored in any of these assays.
Cruzain noTriton: blocks cruzain activity in detergent-free assay | AID 1476 | Potency, µM, for inactives: max response, negative = inhibition, usual class: inhibitors | purified cruzain, Z-FR-AMC fluorescence, no detergent | 200,000 tested, 2.3% active | P25779;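 also: plate controls were enzyme without inhibitor for no effect and buffer without enzyme for full effect; nearly all actives have a fitted effect of over 40% in size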
Target sequence (P25779 123-467 limits assumed): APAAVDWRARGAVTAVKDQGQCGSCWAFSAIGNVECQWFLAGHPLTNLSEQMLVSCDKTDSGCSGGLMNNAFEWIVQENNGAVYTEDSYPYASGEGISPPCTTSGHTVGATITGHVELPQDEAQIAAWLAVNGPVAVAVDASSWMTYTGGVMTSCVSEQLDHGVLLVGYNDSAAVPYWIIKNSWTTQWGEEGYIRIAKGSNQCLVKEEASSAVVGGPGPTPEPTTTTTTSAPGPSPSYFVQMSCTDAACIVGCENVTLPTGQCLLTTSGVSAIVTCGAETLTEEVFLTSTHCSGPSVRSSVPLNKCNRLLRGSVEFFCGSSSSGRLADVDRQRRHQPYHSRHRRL
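Purified cruzain at 1.5 nM, pre-incubated 15 min with compound at room temperature in 100 mM sodium acetate pH 5.5, 5 mM DTT, 0.00005% Triton X-100. Reaction started with 2 uM Z-FR-AMC; AMC fluorescence increase over 60 s gives rate.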
Cruzain inh Det: blocks cruzain activity in presence of Triton detergent | AID 1478 | P25779 | purified cruzain, Z-FR-AMC fluorescence, 0.01% Triton | 200,000 tested, 0.43% active | Potency, µM, for the others: max response, negative = inhibition, actives largely listed as inhibitors;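 also: plate controls were neutral wells for no effect and buffer without enzyme for full effect; nearly all actives have a fitted effect of over 40% in size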
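Detergent-containing arm of a paired screen for aggregation-based inhibition: 0.01% Triton X-100 present. Cruzain at 1.5 nM cleaved 2 uM Z-FR-AMC at pH 5.5 with 5 mM DTT; AMC fluorescence gain over 60 s measured activity.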
Starred values were filed as active, the others as inactive; ? = inconclusive; ! = not active in a repeat. Calls follow the shape of the dose curve; as a rule, active = well fitted curve in the direction sought with a large enough effect; inconclusive = small, poorly fitted or top-dose-only effect, or another doubt; inactive = no such curve, though single readings can be large; an effect the other way counts as inactive or inconclusive. Potency is read from the fitted curve at half-maximal effect.

SMILES	Cruzain noTriton	Cruzain inh Det
COc1ccc(OC)c(NC(=O)CN2C(=O)CCc3cc(S(=O)(=O)N4CCCCC4)ccc32)c1	?	-5%
COc1ccc(C(=O)Nc2cc(C(=O)c3ccccc3)c(C)oc2=O)cc1	16µM*	13µM*
Cc1ccc2sc3ccc(NC(=O)c4ccccc4Cl)cc3c(=O)c2c1	25µM*	3%
COc1ccccc1-c1nc(C#N)c(N2CCN(Cc3ccccc3)CC2)o1	-2%	-19%
Nc1nc(-c2ccccc2)cc(-c2ccccc2O)n1	-17%	-12%
O=C1CN(C(=O)COC(=O)CNC(=O)c2ccccc2)c2ccccc2N1	16µM*	?
O=C(CCN1C(=O)/C(=C/c2ccc3c(c2)OCO3)SC1=S)Nc1ccccc1	7.9µM*	-5%
Cc1ccccc1NS(=O)(=O)c1cc(C(=O)NCCC2=CCCCC2)ccc1Cl	-1%	-2%
O=S(=O)(c1ccc(Cl)cc1)c1nc(-c2cccc(Br)c2)oc1NCc1ccccc1	13µM*	-11%
O=C(NCc1ccc2c(c1)CCN2C(=O)c1ccncc1)c1ccccc1F	-4%	0%
Cc1cccc(C(=O)Nc2ccc3oc(-c4ccncc4)nc3c2)c1	?	25µM*
O=C(O)c1ccccc1-c1c2cc(Br)c(=O)cc-2oc2[c]([Hg])c(O)c(Br)cc12	?	20µM*!
Cc1ccc(/C=C2/CCc3c([nH]c4ccccc34)C2=O)cc1	32µM*	6%
CCOc1ccc(C2CC(=O)n3nc(-c4ccc(C)cc4)nc3S2)cc1OC (stereo not drawn)	7%	-3%
COc1ccccc1CCNC(=O)C(=O)NCC(c1cccnc1)N1CCN(c2ccccc2)CC1 (stereo not drawn)	14%	-2%
Cc1cccc(CN2C(=O)c3ccccc3Sc3ccc(C(=O)NC4CCCCC4)cc32)c1	13µM*	1%
COc1ccc(O)c(/C=N/NC(=O)c2ccc(CSc3nc(C)cc(C)n3)cc2)c1	7%	-4%
Cc1cccc(CNc2ccnc(-c3ccccc3C(F)(F)F)n2)c1	17%	-7%
CCn1c(O)c(/C=C2\C=Nc3ccccc32)sc1=Nc1ccc(C)cc1	16µM*	3%
CCN(c1ccccc1)S(=O)(=O)c1ccc(NC(=O)c2nc(SC(C)C)ncc2Cl)cc1	-27%	-4%
Cc1cc2nnc(SCC(=O)NCc3cccs3)n2c(N)n1	-8%	1%
Cc1cc(C)cc(-n2nnnc2SCC(=O)Nc2nc(-c3ccc(F)cc3)cs2)c1	25µM*	6%
O=c1c(-c2ccc(Cl)cc2)nc2cnc(N3CCNCC3)nc2n1CCc1ccccc1	25%	0%
O=C1CN(C(=O)COC(=O)Cc2ccsc2)c2ccccc2N1	-3%	-2%
COCCNC(=O)CCCN1C(=O)CCn2nc(-c3cccn3C)cc21	-4%	2%
SMILES	Cruzain noTriton	Cruzain inh Det
O=C(NCC(c1cccnc1)N1CCc2ccccc21)C(=O)Nc1ccccc1F (stereo not drawn)	-5%	5%
COCCCNC(=O)C(Cc1ccccc1)NS(=O)(=O)c1ccc2c(c1)c(=O)n(C)c(=O)n2C (stereo not drawn)	-8%	1%
COc1ccc(CN(C(=O)CSc2nnc(-c3ccccc3C)o2)c2ccc(F)cc2)cc1	-9%	-5%
CC(=O)c1ccc(NC(=O)COC(=O)c2c3c(nc4ccccc24)/C(=C\c2cccs2)CCC3)cc1	7.9µM*	5%
[O-]/[N+](=N\O)c1ccccc1	7%	-2%
CC(C)OC(=O)c1cc2ccccc2[nH]1	-10%	-5%
O=C(COc1ccc(Cl)cc1)Nc1cc(S(=O)(=O)N2CCCCC2)ccc1N1CCCCC1	16µM*	-2%
CCOc1ccc2nc(Cl)c(C3CC(c4ccc(C)cc4)=NN3C(=O)CCCC(=O)O)cc2c1 (stereo not drawn)	-11%	-1%
C[C@H](NC(=O)c1ccccc1Cl)C(=O)OC(C(=O)Nc1cc(C(F)(F)F)ccc1Cl)c1ccccc1 (stereo partly drawn)	-30%	?
Cc1ccc2c(c1)C(=O)[C@@]1(O)CCN(c3ccccc3)C1=N2	5%	-3%
NC(=S)N/N=C\c1ccccc1OCc1ccccc1	1.3µM*	3.2µM*
CCOC(=O)N1CCN(C(=O)CS(=O)(=O)c2cn(Cc3ccccc3Cl)c3ccccc23)CC1	?	3%
O=C(CNC(=O)c1cccs1)OCC(=O)c1ccc2ccccc2c1	-18%	?
Cc1ccc(C(=O)c2cnc3cc4c(cc3c2S(=O)(=O)c2ccccc2)OCCO4)cc1	?	-7%
COc1ccc(N2CCN(c3oc(-c4ccccc4C)nc3S(=O)(=O)c3ccccc3)CC2)cc1	13µM*	-4%
Nc1ccc2c(c1)C(=O)c1ccccc1C2=O	-19%	1%
O=C(CSc1nccn1Cc1ccccc1)NCc1ccco1	3%	-4%
Cc1ccc2c(c1)N(C(=O)CCC(=O)NCc1ccccc1Cl)CC(C)O2 (stereo not drawn)	-3%	-2%
CC(C)Cc1ccc(C(C)C(=O)Nc2nccs2)cc1 (stereo not drawn)	25µM*	-5%
CCc1ccc(CNC(=O)c2ccc(CS(=O)(=O)Cc3ccccc3C)o2)cc1	4%	0%
COc1ccc(NC(=O)C2CCN(S(=O)(=O)c3c(C)noc3/C=C/c3cccs3)CC2)cc1Cl	10µM*	-4%
Cc1ccccc1Nc1nc(=O)c2cc([N+](=O)[O-])ccc2s1	-18%	-1%
COCCNC(=O)CSc1nc(-c2ccc(C)cc2)[nH]c1-c1ccc(OC)cc1	5%	0%
O=C(c1ccccc1)N1CCN(CCc2ccncc2)CC1	-5%	-1%
COc1ccc(C(=O)Nc2nc3n(n2)C(c2ccc(Cl)cc2)C=C(c2ccccc2)N3)cc1OC (stereo not drawn)	?	-5%
SMILES	Cruzain noTriton	Cruzain inh Det
Cc1cc(NC(=O)CSc2ccc(-c3nc4cc(C)c(C)cc4[nH]3)cn2)no1	?	2%
COc1ccc(N(C)C(=O)c2cn(C3CCCCC3)c(=O)c3c2c2ccccc2n3C)cc1	12%	-9%
COc1ccc(N2CCC(CNC(=S)Nc3cccc(OC)c3)C2)cc1 (stereo not drawn)	32µM*	-8%
COc1cc(C(=O)N2CCc3c([nH]c4ccccc34)C2c2ccccc2)cc(OC)c1OC (stereo not drawn)	?	-4%
O=C(CNC(=O)c1cccs1)OCC(=O)c1ccccc1	-5%	-9%
COC(=O)c1ccc(CC(=O)c2nc3ccccc3s2)cc1	32µM*	-2%
COC(=O)c1cc2sccc2n1Cc1ccc(F)cc1Cl	-8%	-7%
COc1ccc(/C=C/c2nc(C#N)c(NCCc3ccc(OC)c(OC)c3)o2)cc1OC	-8%	-20%
O=C(Nc1nc(-c2cc3ccccc3oc2=O)cs1)c1ccco1	-5%	-7%
Cc1ccc(Nc2nc3ccccc3s2)c(C)c1	-3%	-9%
O=S(=O)(Cl)c1ccccc1	-3%	4%
O=C(C[N+]12CN3CN(CN(C3)C1)C2)c1ccc(-c2ccccc2)cc1	?	5%
COc1ccc(NC(=O)CSc2nnc(-c3cccs3)o2)cc1	4%	0%
